# Measurements: ChEMBL document CHEMBL3988442, “University of Dundee, Small-Polar-MMV Screening Library” (2021)
# Out of some 66,000 compounds screened, about 960 (1.5%) showed an effect of 50% or more. The sample as a whole holds a higher share of strong results than the screen did.
# Tested on: Trypanosoma brucei
# Test: Trypanosoma brucei 72 hour study
# Format: functional, organism-based
# Set-up: scale not given: in the data most compounds retested in dose-response had high values
structure (smiles),measurement,setting,value
Cc1noc(C)c1CN1CCn2cc(CN3CCCC3)nc2C1.O=C(O)C(F)(F)F.O=C(O)C(F)(F)F,Percent Effect,"30.3 µM, […]",0.2362%
Cc1ccc(CN2CCc3ncnc(-c4ccncc4)c3CC2)o1.O=C(O)C(F)(F)F.O=C(O)C(F)(F)F,Percent Effect,"30.3 µM, […]",-37.96%
Nc1ncncc1-c1noc([C@@H]2CCCN2CC2CC2)n1,Percent Effect,"30.3 µM, […]",-4.914%
Nc1ncncc1-c1noc([C@@H]2CCCN2CCCc2ccccc2)n1,Percent Effect,"30.3 µM, […]",101.5%
Nc1ncncc1-c1noc([C@@H]2CCCN2Cc2cccnc2)n1,Percent Effect,"30.3 µM, […]",-3.258%
O=C(O)C(F)(F)F.O=C(O)C(F)(F)F.c1cncc(-c2nnn3c2COCC(CNC2CCOCC2)C3)c1 (stereo not given),Percent Effect,"30 µM, 30.03 µM",-0.7004%
CC(=O)N1C[C@@H](c2ccsc2)[C@@H]2CN(Cc3ccccc3)CC[C@@H]21,Percent Effect,"30 µM, 30.03 µM",3.298%
COc1cccc(CN2CC[C@H]3[C@@H](C2)[C@H](c2ccsc2)CN3C(C)=O)c1,Percent Effect,"30.3 µM, […]",-3.85%
COc1cccc([C@H]2CN(C(C)=O)[C@@H]3CCN(Cc4ccsc4)C[C@H]23)c1.Cl,Percent Effect,"30.3 µM, […]",96.3%
Cc1nnsc1C(=O)N1C[C@H]2CC[C@@H]1CN(c1cnccn1)C2,Percent Effect,"30 µM, 30.03 µM",0.47%
Cc1cnc2c(c1NCc1cccnc1)c(=O)n(C)c(=O)n2C,Percent Effect,"30 µM, 30.03 µM",-45.54%
CCc1noc(CN2CCN(C(=O)C3CC3)CC2)n1,Percent Effect,10 µM,-20.32%
CCCS(=O)(=O)NCc1nc(C)cc(N2CCCC2)n1,Percent Effect,"30 µM, 30.03 µM",60.24%
CCS(=O)(=O)NCc1nc(C)cc(N2CCCCC2)n1,Percent Effect,"30 µM, 30.03 µM",-14.09%
CCS(=O)(=O)NCc1nc(C)cc(N2CCOCC2)n1,Percent Effect,"30 µM, 30.03 µM",-12.8%
O=S(=O)(Cc1ccccc1)NCc1nnc2n1CCC2,Percent Effect,"30 µM, 30.03 µM",-38.65%
Cc1cc(N2CCCC2)nc(CNS(=O)(=O)Cc2ccccc2)n1,Percent Effect,"30 µM, 30.03 µM",99.66%
CCS(=O)(=O)NCc1nc(C)cc(N2CCCC2)n1,Percent Effect,"30 µM, 30.03 µM",4.691%
O=C1[C@H]2CC[C@H](CN(Cc3nnc(C4CC4)o3)C2)N1Cc1cscn1,Percent Effect,"30 µM, 30.03 µM",-30.68%
CCN1CCOCC12CCN(C(=O)C1CCC1)CC2.O=C(O)C(F)(F)F,Percent Effect,"30.3 µM, […]",-58.96%
Cc1ccc(F)cc1NS(=O)(=O)c1cc2c(c(C(=O)O)c1)OCCO2,Percent Effect,"30.3 µM, […]",-13.96%
O=C(O)C(F)(F)F.O=C(c1ccco1)N1C[C@H]2CCCN(Cc3nccs3)[C@H]2C1,Percent Effect,"30 µM, 30.03 µM",20.08%
CN(C)C(=O)CN1CCCC1c1cccc(Cc2ccccc2F)n1 (stereo not given),Percent Effect,"30.3 µM, […]",100.6%
CC(=O)N1CCCC1c1cccc(Cc2ccc(F)cc2)n1 (stereo not given),Percent Effect,"30 µM, 30.03 µM",14.65%
CC(=O)N1CCCC1c1cccc(Cc2ccccc2F)n1 (stereo not given),Percent Effect,"30.3 µM, […]",99.36%
CN1CCC(c2cccc(Cc3ccc(C(F)(F)F)cc3)n2)CC1,Percent Effect,"30.3 µM, […]",100.8%
CC(=O)N1CCCC1c1cccc(NCc2ccccc2F)n1 (stereo not given),Percent Effect,"30.3 µM, […]",-16.97%
CN1CCC(c2cccc(Cc3ccccc3)n2)CC1,Percent Effect,"30.3 µM, […]",2.73%
CC(=O)N1CCCC1c1cccc(Cc2ccccc2Cl)n1 (stereo not given),Percent Effect,"30.3 µM, […]",2.284%
CN(C)C(=O)CCc1cncc(C2CCCN2Cc2ccccn2)n1 (stereo not given),Percent Effect,"30.3 µM, […]",-6.842%
CN1CCC(c2cccc(Cc3ccc(F)cc3)n2)CC1,Percent Effect,"30.3 µM, […]",22.86%
CN(C)C(=O)CN1CCC(c2cccc(Cc3ccc(F)cc3)n2)CC1,Percent Effect,"30.3 µM, […]",-2.775%
CN1CCCC1c1cccc(Cc2ccc(F)cc2)n1 (stereo not given),Percent Effect,"30.3 µM, […]",99.38%
COCC(=O)N1CCCC1c1cccc(Cc2ccccc2F)n1 (stereo not given),Percent Effect,"30.3 µM, […]",-5.491%
CN(C)c1nc(NCCCN2CCc3ccccc32)ncc1F,Percent Effect,"30 µM, 30.03 µM",-2.481%
CC1CCN(c2ncc3c(n2)CN(Cc2cccc(F)c2)C3=O)CC1,Percent Effect,"30 µM, 30.03 µM",-36.51%
Cl.c1cn(-c2cnc(C3CCCNC3)cn2)cn1 (stereo not given),Percent Effect,"30.3 µM, […]",-22.3%
Cc1ccnc(NC(=O)C2CCN(CCCn3ccnc3)CC2)c1,Percent Effect,"30 µM, 30.03 µM",-9.272%
Cc1ncn(CCNC(=O)Nc2ccc(OC(F)(F)F)cc2)c(=O)c1C,Percent Effect,"30 µM, 30.03 µM",-6.151%
Cc1cc(C2CCCN(Cc3nc(Cc4ccccc4)no3)C2)n[nH]1 (stereo not given),Percent Effect,"30 µM, 30.03 µM",-33.51%
Cc1ccc(CN2CCC3(CC2)CC(N2CCN(C)CC2)CO3)s1.O=C(O)C(F)(F)F.O=C(O)C(F)(F)F.O=C(O)C(F)(F)F (stereo not given),Percent Effect,"30.3 µM, […]",-296.4%
Cc1cncc(C(=O)N2CC[C@@]3(C[C@H](NS(C)(=O)=O)CCO3)C2)c1.O=C(O)C(F)(F)F,Percent Effect,"30.3 µM, […]",-90.12%
CCN1CCCn2c(nc(CNC(=O)c3cnoc3C)cc2=O)C1.O=C(O)C(F)(F)F,Percent Effect,"30 µM, 30.03 µM",9.742%
CS(=O)(=O)N1CCCC1c1cccc(Cc2ccccc2F)n1 (stereo not given),Percent Effect,"30.3 µM, […]",0.4351%
Fc1cccc(Cc2cncc(C3CCCN3C3CCOCC3)n2)c1 (stereo not given),Percent Effect,"30.3 µM, […]",9.592%
c1ccc(Cc2cccc(C3CCCN3C3CCOCC3)n2)cc1 (stereo not given),Percent Effect,"30.3 µM, […]",101%
CN(C)S(=O)(=O)N1CCCC(c2cccc(Cc3ccc(Cl)cc3)n2)C1 (stereo not given),Percent Effect,"30.3 µM, […]",99.29%
CN(C)S(=O)(=O)N1CCCC(c2cccc(Cc3ccccc3F)n2)C1 (stereo not given),Percent Effect,"30.3 µM, […]",46.46%
CN1CCCC1c1cccc(Cc2ccccc2F)n1 (stereo not given),Percent Effect,"30.3 µM, […]",101.4%
c1ccc(Cc2cncc(C3CCCN3C3CCOCC3)n2)cc1 (stereo not given),Percent Effect,"30.3 µM, […]",-18.14%
CN(C)S(=O)(=O)N1CCCC(c2cccc(Cc3ccc(F)cc3)n2)C1 (stereo not given),Percent Effect,"30.3 µM, […]",41.5%
CN(C)S(=O)(=O)N1CCCC(c2cccc(Cc3ccccc3)n2)C1 (stereo not given),Percent Effect,"30 µM, 30.03 µM",-81.93%
COCCCNc1c(-c2ccc(Cl)cc2)c(=O)c1=O,Percent Effect,"30.3 µM, […]",13.47%
O=C(c1cnccn1)N1CCCC(Cc2cccc3ncccc23)C1 (stereo not given),Percent Effect,"30.3 µM, […]",-10.31%
CN(C)C(=O)[C@@H]1CCO[C@@H]2CCN(CCOCc3ccccc3)C[C@H]21.O=C(O)C(F)(F)F,Percent Effect,"30.3 µM, […]",-3.678%
CC(C)(C)c1nc(NS(=O)(=O)c2ccccc2F)no1,Percent Effect,"30 µM, 30.03 µM",-17.01%
O=C(NCC1CC1)C1CCC2(CCN(C(=O)c3ccncc3)CC2)O1.O=C(O)C(F)(F)F (stereo not given),Percent Effect,"30.3 µM, […]",-42.23%
Cc1noc(C)c1CN1CCO[C@H]2[C@H](Oc3ncccc3F)CC[C@@H]21.O=C(O)C(F)(F)F.O=C(O)C(F)(F)F,Percent Effect,"30 µM, 30.03 µM",-9.669%
CCCN(CCc1ccccn1)C(=O)CCc1cnn(C)c1,Percent Effect,"30 µM, 30.03 µM",-34.35%
CCN(CC)Cc1ccc(C(=O)N2CCCC2Cn2cccn2)cc1 (stereo not given),Percent Effect,10 µM,-13.25%
